This is a sample that favours compounds with a hit; in the whole collection about 5% have one here.
EBI2 antag: antagonists of human EBI2 receptor | AID 651636 | EBI2 beta-arrestin recruitment, luminescence, 7a,25-OHC stimulated | actives 0.81% (n = 360,000) | P32249 | inhibition, % at 5 µM; in the data active = inhibition above about 38%;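 note: enzyme fragment complementation signal reports receptor beta-arrestin coupling in cells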
Target sequence (P32249 whole entry, looked up, the tested form may be a part): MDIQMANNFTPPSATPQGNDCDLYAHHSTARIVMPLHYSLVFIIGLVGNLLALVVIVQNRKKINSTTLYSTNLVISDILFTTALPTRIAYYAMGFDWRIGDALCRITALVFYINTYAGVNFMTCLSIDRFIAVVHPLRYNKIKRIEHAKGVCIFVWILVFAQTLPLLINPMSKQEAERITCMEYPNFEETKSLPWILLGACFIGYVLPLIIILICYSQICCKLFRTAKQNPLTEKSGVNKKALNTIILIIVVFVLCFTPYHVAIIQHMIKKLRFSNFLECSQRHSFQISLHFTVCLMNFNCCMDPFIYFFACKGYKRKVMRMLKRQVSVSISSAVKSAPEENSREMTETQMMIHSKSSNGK
SENP7 inh: blocks the human protease SENP7. Q9BQF6. recombinant SENP7, Z-RLRGG-aminoluciferin luminescence, 40 min. inhibition, % at 5 µM. actives 1.5% (n = 330,000);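 active = inhibition above about 50% at the single test dose, limit read from the data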
SENP8 block-1: SENP8 protease inhibition | purified SENP8, Z-RLRGG-aminoluciferin cleavage, luminescence | AID 2540 | inhibition, % at 10 µM | actives 1.2% (n = 330,000); in the data active = inhibition above about 50%
SENP8 block-2: SENP8 (human) protease inhibition | Q96LD8 | inhibition, % at 20 µM | recombinant SENP8, Nedd8 substrate fluorescence | actives 0.64% (n = 360,000) | AID 602440; in the data active = inhibition mostly above about 40%, no sharp cut-off; inactive = mostly below about 27%
SENP6 block: inhibitors of human SENP6 protease | inhibition, % at 10 µM | Q9GZR1 | actives 1.8% (n = 330,000) | AID 2599 | Recombinant SENP6 catalytic domain, aminoluciferin luminescence;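 active = inhibition above about 50% at the single tested dose, limit read from the data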
AHR act: activates the human aryl hydrocarbon receptor. P35869. activation, % at 5 µM. actives 2.5% (n = 320,000). AHR-responsive luciferase reporter cells, luminescence; in the data active = activation above about 47%
AHR act confirm: confirmation of human aryl hydrocarbon receptor activators; actives 87% (n = 2,300); human cells, AHR-responsive luciferase reporter, luminescence; AID 2845; activation, % at 9 µM; shares compounds with AHR act; in the data active = activation above about 49%;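 note: HepG2 hepatoma cells carrying a DRE-driven firefly luciferase reporter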
PXR counter: activates human PXR in AHR activator counter-screen. shares compounds with AHR act. cell-based PXR reporter, luciferase luminescence. activation, % at 11.6 µM. actives 88% (n = 2,300). AID 434939; in the data active = activation above about 11%;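 note: human hepatoma DPX-2 cells expressing full-length human PXR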
SENP8 confirm: human SENP8 inhibition, confirmed | actives 40% (n = 6,200) | shares compounds with SENP7 inh | inhibition, % at 12.5 µM | Recombinant SENP8, Z-RLRGG-aminoluciferin luminescence, 60 min;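 active = mean inhibition across replicates above about 50%, limit read from the data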
SENP6 conf: confirmation of human SENP6 protease inhibitors; shares compounds with SENP7 inh; recombinant SENP6, Z-RLRGG-aminoluciferin luminescence; inhibition, % at 12.5 µM; actives 58% (n = 6,200)
SENP7 conf: confirmation of human SENP7 protease inhibitors; AID 488917; recombinant SENP7, Z-RLRGG-aminoluciferin luminescence, 40 min; inhibition, % at 12.5 µM; actives 69% (n = 6,200); shares compounds with SENP7 inh
Casp3 SENP sel: caspase-3 inhibition (SENP selectivity assay); shares compounds with SENP7 inh; purified caspase-3, Z-DEVD-aminoluciferin luminescence, 60 min; inhibition, % at 12.5 µM; actives 60% (n = 6,200); AID 488918;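 active = mean inhibition above about 50%, limit read from the data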
Target sequence (P42574 28-227 limits assumed): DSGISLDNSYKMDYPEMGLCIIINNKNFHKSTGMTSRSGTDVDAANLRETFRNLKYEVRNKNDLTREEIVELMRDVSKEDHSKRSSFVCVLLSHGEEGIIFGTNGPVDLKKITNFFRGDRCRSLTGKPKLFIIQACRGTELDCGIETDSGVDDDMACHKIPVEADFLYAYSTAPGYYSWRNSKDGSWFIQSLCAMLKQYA
SENP luc ctr: luminescence interference (SENP counter-screen). shares compounds with SENP7 inh. Pre-incubated SENP8/Z-RLRGG-aminoluciferin, luciferase luminescence interference. inhibition, % at 12.5 µM. actives 39% (n = 6,200). AID 488919;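 active = mean inhibition above about 50% when retested at one dose, limit read from the data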
Of the large screens only hits and unclear results are named; the others gave an inactive call (follow-up assays come after a bar, where shown).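 Rule for the calls, unless noted: active = mean inhibition above about 50% in the one-dose retest (limit read from the data); inactive = the rest.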

COc1ccc(N2CCN(C(=O)Cc3coc4cc(C)ccc34)CC2)cc1	none
c1ccc(-c2noc(-c3ccc4c(c3)OCO4)n2)cc1	SENP7 inh 100, SENP8 block-1 93, SENP6 block 97, AHR act 87 | AHR act confirm inactive | PXR counter inactive | SENP8 confirm 92 | SENP6 conf 88 | SENP7 conf 96 | Casp3 SENP sel 94 | SENP luc ctr inactive
COc1ccc(CCNC(=O)COC(=O)c2ccc(S(=O)(=O)N3CCCC3)cc2)cc1OC	none
COc1cc(CCC(=O)N2CCN(c3cccc(C)c3C)CC2)cc(OC)c1OC	none
CC(=O)Nc1ccc(NC(=O)CSc2nnc3ccc(-c4cccnc4)nn23)cc1	none
CCCN1CCN(CCCNC(=O)c2ccc(NC(=O)C3=C(C)OCCS3)cc2)CC1	none
O=C(/C=C/Nc1ccc(S(=O)(=O)Nc2ncccn2)cc1)c1cccs1	none
COc1ccccc1-c1nc(-c2ccc(Br)o2)no1	SENP7 inh 78, SENP8 block-1 78, SENP6 block 83, AHR act 91 | AHR act confirm 131 | PXR counter 58 | SENP8 confirm inactive | SENP6 conf 59 | SENP7 conf 55 | Casp3 SENP sel inactive | SENP luc ctr 65
CCCCC[C@@H](C)N1C[C@H](COCc2ccccc2)Oc2cc(N3CC[C@H](O)C3)ccc2S1(=O)=O	none (no result: SENP7 inh, SENP8 block-1, SENP6 block, AHR act)
Cc1ccc(/C=N/Nc2nc3ccccc3s2)o1	SENP7 inh 83, SENP8 block-1 90, SENP6 block 97, AHR act 111 | AHR act confirm 113 | PXR counter 14 | SENP8 confirm 84 | SENP6 conf 84 | SENP7 conf 99 | Casp3 SENP sel 81 | SENP luc ctr inactive
O=C(Nc1ccc2c(c1)OCO2)c1ccc(Cl)s1	SENP7 inh 74, SENP8 block-1 62, SENP6 block 76, AHR act 113 | AHR act confirm 85 | PXR counter 34 | SENP8 confirm inactive | SENP6 conf 63 | SENP7 conf 88 | Casp3 SENP sel 66 | SENP luc ctr 64
CN(CC(=O)NC(=O)NC1CCCCC1)CC(=O)Nc1ccc(Cl)cc1	none
CCOC(=O)c1sc(Nc2ccccc2)nc1C	none
CC(C)NCc1nnc(-c2ccccc2Cl)o1	none
Cn1ncc(Cl)c1C(=O)NCc1ccc(Cl)cc1	none
N/C(=N\OC(=O)c1ccc(Cl)cc1[N+](=O)[O-])c1ccccn1	SENP7 inh 51, SENP8 block-1 53, SENP6 block 59, AHR act 146 | AHR act confirm 53 | PXR counter 13 | SENP8 confirm inactive | SENP6 conf inactive | SENP7 conf 77 | Casp3 SENP sel 77 | SENP luc ctr inactive
c1ccc(-c2nc3cc4ccccc4cc3[nH]2)nc1	SENP7 inh 100, SENP8 block-1 94, SENP6 block 99, AHR act 114 | AHR act confirm inactive | PXR counter 23 | SENP8 confirm 96 | SENP6 conf 97 | SENP7 conf 100 | Casp3 SENP sel 96 | SENP luc ctr 94
O=S1(=O)c2c(F)cccc2O[C@@H](COCc2ccccc2)CN1CCc1ccc(F)cc1	none (no result: SENP7 inh, SENP8 block-1, SENP6 block, AHR act)
CCCCN(C)CCNC(=O)CN1C(=O)CSc2ccc(S(=O)(=O)N3CCOCC3)cc21	none
NC(=O)c1c(NC(=O)c2ccccc2F)sc2c1CCCC2	SENP6 block 56, AHR act 205 | AHR act confirm 104 | PXR counter 28 | SENP8 confirm inactive | SENP6 conf inactive | SENP7 conf inactive | Casp3 SENP sel inactive | SENP luc ctr inactive
O=C(Nc1ccccc1)c1cc2ccccc2o1	SENP7 inh 98, SENP8 block-1 95, SENP6 block 97, AHR act 93 | AHR act confirm 68 | PXR counter 21 | SENP8 confirm 96 | SENP6 conf 98 | SENP7 conf 102 | Casp3 SENP sel 97 | SENP luc ctr 98
O=C(Nc1ccc(F)cc1F)c1cncc(Br)c1	none
Cn1c(N=Nc2ccccc2)nc2ccccc21	SENP7 inh 101, SENP8 block-1 97, SENP8 block-2 66, AHR act 138 | AHR act confirm 98 | PXR counter inactive | SENP8 confirm inactive | SENP6 conf 99 | SENP7 conf 103 | Casp3 SENP sel 94 | SENP luc ctr 97
COc1cc(Nc2cc(C)nc3ncnn23)cc(OC)c1OC	none
O=c1c2ccccc2nc2oc3ccccc3n12	SENP7 inh 80, SENP8 block-1 74, SENP6 block 88, AHR act 95 | AHR act confirm 93 | PXR counter 17 | SENP8 confirm inactive | SENP6 conf inactive | SENP7 conf 70 | Casp3 SENP sel 82 | SENP luc ctr inactive
N/C(=N\OC(=O)c1ccccc1Cl)c1cccnc1	SENP7 inh 57, SENP6 block 65, AHR act 102 | AHR act confirm 104 | PXR counter inactive | SENP8 confirm 56 | SENP6 conf 54 | SENP7 conf 82 | Casp3 SENP sel 79 | SENP luc ctr 64
CCC1CN(C(=O)N2CCC(C(=O)NCc3ccc(F)cc3)CC2)c2ccccc2O1 (stereo unspecified)	none
Cc1ccc(-c2noc(-c3ccccc3Br)n2)cc1	SENP7 inh 90, SENP8 block-1 80, SENP6 block 76, AHR act 126 | AHR act confirm 120 | PXR counter 18 | SENP8 confirm 64 | SENP6 conf 64 | SENP7 conf 85 | Casp3 SENP sel 70 | SENP luc ctr 65
COc1ccc(CC(=O)NCCC(C)C)cc1S(=O)(=O)N1CCOCC1	none

Screening data: PubChem BioAssay, several laboratories
